Test results reported in PubChem BioAssay.
For some of these results: Entries with a potency or affinity are not part of this list. Activity calls are given as the source filed them. Unless noted, no rule for the calls is given here.

What was measured:
[1] = antimalarial activity against Dd2 strain (AID 2302;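 active = growth inhibition above 50% at the single 2 µM test dose, taken to imply half-maximal potency below 2 µM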;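 also: 0% = DMSO untreated growth and 100% = chloroquine plus artemisinin killed control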); details: P. falciparum Dd2 in RBCs, LDH growth readout, 72 h; at 2 µM; active compounds read high
[2] = human hepatoma cell viability loss – ATP luminescence, cytotoxicity control for P. falciparum antimalarial project, primary screen (AID 2303;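 active = inhibition above 50%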;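 also: 0% = DMSO wells and 100% = digitonin-killed cells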); details: HepG2 viability, 24-48 h, at 10 µM, active compounds read high
[3] = molecular target: L-lactate dehydrogenase (Plasmodium falciparum (isolate CDC / Honduras)) (UniProt Q27743); assay: PfLDH activity inhibition – cell lysate, 3D7 strain, counter-screen for P. falciparum growth inhibition project (AID 2304);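 also: 0% = vehicle and 100% = reference inhibitor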; details: P. falciparum 3D7 crude extract, LDH APAD/NBT absorbance; at 2 µM; active compounds read high
[4] = inhibition of 3D7 malaria parasite growth – strain 3D7 (AID 2306);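 also: 0% = DMSO wells and 100% = chloroquine plus artemisinin control wells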; details: P. falciparum 3D7 erythrocytic growth, LDH absorbance, 72 h; at 2 µM; active compounds read high
[5] = molecular target: Calcium-dependent protein kinase 1 (Plasmodium falciparum (isolate 3D7)) (UniProt P62344); assay: PfCDPK1 kinase inhibitors, biochemical, TCAMS library (AID 1159585; cut-off not given, nearly all actives have IC50 up to about 0.98 µM;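 also: inhibitors leave more ATP so luminescence rises with inhibition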); details: recombinant PfCDPK1, Kinase-Glo ATP depletion luminescence
[6] = molecular target: Plasmodium falciparum protein kinase 6 (PK6, PF3D7_1337100) (UniProt Q8IDW1); assay: PfPK6 kinase inhibitors, biochemical, TCAMS library (AID 1159586); details: recombinant PfPK6, Kinase-Glo ATP depletion luminescence
[7] = molecular target: Protein kinase 7 (PK7), Plasmodium falciparum 3D7 (PF3D7_0213400) (UniProt Q7YTF7); assay: inhibition of Plasmodium PK7 catalytic activity – biochemical, TCAMS antimalarial set, Kinase-Glo luminescence (AID 1159587); details: recombinant PfPK7, Kinase-Glo ATP depletion luminescence
[8] = molecular target: Calcium-dependent protein kinase 4 (Plasmodium falciparum (isolate 3D7)) (UniProt Q8IBS5); assay: PfCDPK4 kinase inhibitors, biochemical, TCAMS library (AID 1159588; cut-off not given, nearly all actives have IC50 up to about 0.91 µM); details: recombinant PfCDPK4, Kinase-Glo ATP depletion luminescence
Chain of Calcium-dependent protein kinase 4 (Plasmodium falciparum (isolate 3D7)) (Q8IBS5 whole entry, looked up): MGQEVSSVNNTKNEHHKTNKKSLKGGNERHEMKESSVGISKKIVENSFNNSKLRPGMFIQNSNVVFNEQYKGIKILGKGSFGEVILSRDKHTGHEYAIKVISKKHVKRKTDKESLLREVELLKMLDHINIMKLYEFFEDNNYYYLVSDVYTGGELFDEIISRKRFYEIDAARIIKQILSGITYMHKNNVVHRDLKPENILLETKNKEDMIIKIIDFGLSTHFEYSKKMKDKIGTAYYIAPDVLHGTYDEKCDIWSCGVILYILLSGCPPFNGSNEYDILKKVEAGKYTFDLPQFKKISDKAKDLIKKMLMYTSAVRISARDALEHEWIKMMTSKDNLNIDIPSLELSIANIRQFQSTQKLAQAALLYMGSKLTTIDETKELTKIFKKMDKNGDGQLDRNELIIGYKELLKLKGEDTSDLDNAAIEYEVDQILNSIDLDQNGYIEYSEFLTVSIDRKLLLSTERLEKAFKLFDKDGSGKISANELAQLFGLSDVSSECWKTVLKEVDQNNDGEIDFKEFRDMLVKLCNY

Chain of Calcium-dependent protein kinase 1 (Plasmodium falciparum (isolate 3D7)) (P62344 whole entry, looked up): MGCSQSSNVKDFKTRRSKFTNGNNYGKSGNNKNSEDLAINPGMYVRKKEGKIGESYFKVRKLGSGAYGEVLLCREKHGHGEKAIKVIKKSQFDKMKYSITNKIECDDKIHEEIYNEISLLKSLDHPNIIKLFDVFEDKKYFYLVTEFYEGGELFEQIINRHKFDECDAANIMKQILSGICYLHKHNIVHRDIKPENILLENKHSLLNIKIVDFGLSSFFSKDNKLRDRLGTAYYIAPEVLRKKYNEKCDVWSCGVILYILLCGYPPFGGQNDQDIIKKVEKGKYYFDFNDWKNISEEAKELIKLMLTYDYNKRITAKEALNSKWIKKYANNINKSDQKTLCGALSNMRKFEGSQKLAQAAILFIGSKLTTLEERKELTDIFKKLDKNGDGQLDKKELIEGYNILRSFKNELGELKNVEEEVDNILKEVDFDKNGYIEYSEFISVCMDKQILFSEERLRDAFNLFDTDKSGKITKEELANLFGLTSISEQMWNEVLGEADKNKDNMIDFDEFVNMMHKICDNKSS
Chain of L-lactate dehydrogenase (Plasmodium falciparum (isolate CDC / Honduras)) (Q27743 whole entry, looked up): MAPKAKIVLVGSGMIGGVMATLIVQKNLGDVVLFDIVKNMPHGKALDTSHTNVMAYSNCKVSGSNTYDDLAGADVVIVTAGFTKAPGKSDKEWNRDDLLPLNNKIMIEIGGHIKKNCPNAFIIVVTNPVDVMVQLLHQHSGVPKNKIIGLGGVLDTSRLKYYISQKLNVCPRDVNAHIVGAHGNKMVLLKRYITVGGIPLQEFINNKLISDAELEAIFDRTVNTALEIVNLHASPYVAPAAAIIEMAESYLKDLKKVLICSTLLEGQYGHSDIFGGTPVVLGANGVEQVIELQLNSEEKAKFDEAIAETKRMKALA
Chain of Plasmodium falciparum protein kinase 6 (PK6, PF3D7_1337100) (Q8IDW1 1-305): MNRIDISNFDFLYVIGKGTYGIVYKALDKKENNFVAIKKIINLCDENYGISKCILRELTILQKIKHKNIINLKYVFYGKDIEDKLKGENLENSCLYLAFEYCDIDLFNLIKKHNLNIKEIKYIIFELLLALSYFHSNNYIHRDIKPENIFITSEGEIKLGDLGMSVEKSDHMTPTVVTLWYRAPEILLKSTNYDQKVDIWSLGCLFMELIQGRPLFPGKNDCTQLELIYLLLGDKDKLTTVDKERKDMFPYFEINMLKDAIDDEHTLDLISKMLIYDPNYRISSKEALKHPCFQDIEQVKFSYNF
Chain of Protein kinase 7 (PK7), Plasmodium falciparum 3D7 (PF3D7_0213400) (Q7YTF7 1-343): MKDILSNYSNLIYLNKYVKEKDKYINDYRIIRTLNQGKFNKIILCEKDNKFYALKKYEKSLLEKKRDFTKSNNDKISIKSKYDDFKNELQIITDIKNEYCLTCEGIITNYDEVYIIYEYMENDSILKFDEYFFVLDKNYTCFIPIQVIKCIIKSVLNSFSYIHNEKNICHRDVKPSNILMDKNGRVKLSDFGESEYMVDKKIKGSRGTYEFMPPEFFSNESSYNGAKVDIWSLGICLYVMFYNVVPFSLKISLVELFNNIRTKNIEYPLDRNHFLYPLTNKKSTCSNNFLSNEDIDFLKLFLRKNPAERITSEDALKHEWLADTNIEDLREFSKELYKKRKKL

O=C(Nc1cccc(-c2nn3ccccc3c2-c2ccnc(Nc3cccc(C(F)(F)F)c3)n2)c1)c1c(F)cccc1F
inactive: inhibition [2] 43% | inhibition [3] -2% | outcome [5] | outcome [6] | outcome [7] | outcome [8]
active: growth inhibition [1] 91% | growth inhibition [4] 97%

COC(=O)Nc1ccc(-c2ccc(C(=O)NC3CCN(C[C@H](O)c4ccnc5ccc(OC)cc45)CC3)cc2)c(C)c1
active: growth inhibition [1] 97% | growth inhibition [4] 100%
inactive: inhibition [2] 32% | inhibition [3] -2% | outcome [5] | outcome [6] | outcome [7] | outcome [8]

COc1ccc(COc2cc(NCCCN)nc3ccccc23)cc1
inactive: growth inhibition [1] 5% | inhibition [2] 3% | inhibition [3] -4% | outcome [5] | outcome [6] | outcome [7] | outcome [8]
active: growth inhibition [4] 101%

CCCCn1c(Sc2ccc(C#N)c([N+](=O)[O-])c2)nnc1-c1cc(OC)cc(OC)c1
active: growth inhibition [1] 70% | growth inhibition [4] 94%
inactive: inhibition [2] 7% | inhibition [3] 2% | outcome [5] | outcome [6] | outcome [7] | outcome [8]

CC(=O)Nc1ccc(CN(C)C2CCN(c3cc(NC(=O)c4cccc(C)c4)ccn3)CC2)cc1
inactive: growth inhibition [1] 13% | inhibition [2] -2% | inhibition [3] -1% | outcome [5] | outcome [6] | outcome [7] | outcome [8]
active: growth inhibition [4] 94%

CCc1c(CCNCCCCCCNC(C)Cc2ccc3c(c2CC)OCO3)ccc(OC)c1OC (stereo not drawn)
active: growth inhibition [1] 64% | inhibition [2] 100% | growth inhibition [4] 101%
inactive: inhibition [3] 0% | outcome [5] | outcome [6] | outcome [7] | outcome [8]

O=C(N[C@@H](Cc1ccccc1)C(=O)NC1CCCCC1)c1ccc(O)c(-c2ccc(Cl)c(Cl)c2)c1
active: growth inhibition [1] 99% | growth inhibition [4] 98%
inactive: inhibition [2] -5% | inhibition [3] 1% | outcome [5] | outcome [6] | outcome [7] | outcome [8]

Cc1ccc(NC(=O)c2cc(Br)cc(N3CCCN(C)CC3)c2)cc1F
inactive: growth inhibition [1] 1% | inhibition [2] 15% | inhibition [3] -2% | outcome [5] | outcome [6] | outcome [7] | outcome [8]
active: growth inhibition [4] 87%

O=S(=O)(/C=C/c1ccccc1)N(Cc1ccc(-c2ccc(CNCCOc3ccccc3)cc2)cc1)CC1CCCCN1 (stereo not drawn)
active: growth inhibition [1] 95% | inhibition [2] 99% | growth inhibition [4] 99%
inactive: inhibition [3] 4% | outcome [5] | outcome [6] | outcome [7] | outcome [8]

COc1ccc(CC(=O)Nc2ccc(Nc3nc(C)cc(N4CCCC4)n3)cc2)cc1
active: growth inhibition [1] 65% | inhibition [2] 56% | growth inhibition [4] 101%
inactive: inhibition [3] -1% | outcome [5] | outcome [6] | outcome [7] | outcome [8]

O=C(Nc1ccc(-c2ccc(-c3nc4ccccc4[nH]3)s2)cc1)Nc1ccc(F)c(F)c1F
inactive: inhibition [3] 5% | outcome [5] | outcome [6] | outcome [7] | outcome [8]
active: growth inhibition [1] 97% | inhibition [2] 57% | growth inhibition [4] 99%

O=C(Nc1ccc(-c2cccc(-c3nc4ccc(C(F)(F)F)cc4[nH]3)c2)cc1)Nc1ccc(Cl)c(Cl)c1
inactive: growth inhibition [1] 23% | inhibition [2] 42% | inhibition [3] 7% | outcome [5] | outcome [6] | outcome [7] | outcome [8]
active: growth inhibition [4] 98%

Fc1ccc2nc(-c3cccc(-c4cccc(CNCCc5ccncc5)c4)c3)[nH]c2c1
inactive: inhibition [2] 22% | inhibition [3] 2% | outcome [5] | outcome [6] | outcome [7] | outcome [8]
active: growth inhibition [1] 88% | growth inhibition [4] 100%

O=C(Nc1cccc(CN2CCCN(Cc3ncc[nH]3)CC2)c1)c1ccc(-c2ccccc2)cc1
inactive: inhibition [2] 23% | inhibition [3] -5% | outcome [5] | outcome [6] | outcome [7] | outcome [8]
active: growth inhibition [1] 56% | growth inhibition [4] 101%

CN(Cc1cccc(O)c1)C1CCN(c2cc(NC(=O)c3cccc(F)c3)ccn2)CC1
active: growth inhibition [4] 98%
inactive: growth inhibition [1] 37% | inhibition [2] -2% | inhibition [3] 0% | outcome [5] | outcome [6] | outcome [7] | outcome [8]

COc1ccc(-c2csc(N(CCCN(C)C)C(=O)c3cc4c(C)nn(-c5ccccc5)c4s3)n2)cc1
active: inhibition [2] 100% | growth inhibition [4] 102%
inactive: growth inhibition [1] 16% | inhibition [3] -2% | outcome [5] | outcome [6] | outcome [7] | outcome [8]

CC(C)N(Cc1ccc(-c2ccc(C(F)(F)F)cc2)cc1)C(=O)Cn1c(CCc2cccc(F)c2F)cc(=O)c2ccc(CCCN3CCCCC3)cc21
active: growth inhibition [1] 82% | inhibition [2] 99% | growth inhibition [4] 100%
inactive: inhibition [3] 7% | outcome [5] | outcome [6] | outcome [7] | outcome [8]

CC(Oc1cccc(Cl)c1)C(=O)N1CCc2ccccc21 (stereo not drawn)
active: growth inhibition [1] 77% | growth inhibition [4] 94%
inactive: inhibition [2] 4% | inhibition [3] -1% | outcome [5] | outcome [6] | outcome [7] | outcome [8]

Cc1cccc(NC(=O)c2ccc(C(=O)NC3CCN(CC4CCCCC4)CC3)cc2)c1
active: growth inhibition [4] 95%
inactive: growth inhibition [1] 18% | inhibition [2] 14% | inhibition [3] -1% | outcome [5] | outcome [6] | outcome [7] | outcome [8]

CN1CCN(c2ccnc3ccc(NC(=O)Nc4cccc(C#N)c4)cc23)CC1
inactive: inhibition [2] 11% | inhibition [3] -1% | outcome [5] | outcome [6] | outcome [7] | outcome [8]
active: growth inhibition [1] 96% | growth inhibition [4] 99%

Oc1ccc2c(CNCCc3ccccc3)c(O)ccc2c1CNCCc1ccccc1
active: growth inhibition [1] 100% | growth inhibition [4] 99%
inactive: inhibition [2] 24% | inhibition [3] -8% | outcome [5] | outcome [6] | outcome [7] | outcome [8]

CC1CCc2sc(-c3nnc(SC(C)C(=O)NC4CC4)o3)cc2C1 (stereo not drawn)
active: growth inhibition [1] 69% | growth inhibition [4] 83%
inactive: inhibition [2] 5% | inhibition [3] -4% | outcome [5] | outcome [6] | outcome [7] | outcome [8]

CCc1ccc(C2CCN(CCCCNC(=O)c3ccc(NC(=O)c4ccc(Cl)cc4)cc3)CC2)c(OCC(=O)OC)c1
inactive: growth inhibition [1] 12% | inhibition [2] 32% | inhibition [3] 6% | outcome [5] | outcome [6] | outcome [7] | outcome [8]
active: growth inhibition [4] 95%

Clc1ccc2c(NCCCCCCCCNc3ccnc4cc(Cl)ccc34)ccnc2c1
inactive: inhibition [2] 2% | inhibition [3] 4% | outcome [5] | outcome [6] | outcome [7] | outcome [8]
active: growth inhibition [1] 96% | growth inhibition [4] 99%

CCOC(=O)NC1=NC(C)(C)N(OCc2cccc3c2ccc2ccccc23)C(NC(=O)OCC)=N1
inactive: growth inhibition [1] 3% | inhibition [2] 3% | inhibition [3] 4% | outcome [5] | outcome [6] | outcome [7] | outcome [8]
active: growth inhibition [4] 98%

CN1CCc2ccc(NC(=O)Nc3ccc(-c4ccccc4)cc3)cc2C1
inactive: growth inhibition [1] 45% | inhibition [2] 24% | inhibition [3] 3% | outcome [5] | outcome [6] | outcome [7] | outcome [8]
active: growth inhibition [4] 90%

CCOC(=O)c1c(C)n(-c2ccccc2)c2ccc(O)cc12
active: growth inhibition [1] 87% | growth inhibition [4] 101%
inactive: inhibition [2] -7% | inhibition [3] -4% | outcome [5] | outcome [6] | outcome [7] | outcome [8]

CN(C)CCN(C)Cc1cccc(-c2ccc3c(Nc4cc(O)c(Cl)cc4F)ccnc3c2)c1
inactive: inhibition [2] 14% | inhibition [3] -5% | outcome [5] | outcome [6] | outcome [7] | outcome [8]
active: growth inhibition [1] 70% | growth inhibition [4] 101%

c1ccc(CCNCc2ccc(-c3cccc(CNc4ccc5ncccc5c4)c3)cc2)cc1
active: growth inhibition [4] 91%
inactive: growth inhibition [1] 17% | inhibition [2] 30% | inhibition [3] 3% | outcome [5] | outcome [6] | outcome [7] | outcome [8]

N#Cc1ccc(-c2ccc(C(=O)NCCCCN3CCC(c4ccc5c(c4OCc4ccncc4)CCCC5)CC3)cc2)cc1
active: growth inhibition [1] 57% | growth inhibition [4] 81%
inactive: inhibition [2] 41% | inhibition [3] 1% | outcome [5] | outcome [6] | outcome [7] | outcome [8]

O=C(Nc1cc(C(F)(F)F)cc(C(F)(F)F)c1)c1cccc([N+](=O)[O-])c1
inactive: growth inhibition [1] 15% | inhibition [2] 23% | inhibition [3] -2% | outcome [5] | outcome [6] | outcome [7] | outcome [8]
active: growth inhibition [4] 93%

O=C(Nc1ccc(F)c(C(F)(F)F)c1)N[C@H]1CCN(CCCCCNC(=O)[C@@H]2C[C@H]2c2ccc(Cl)c(Cl)c2)C1
active: growth inhibition [4] 90%
inactive: growth inhibition [1] 0% | inhibition [2] 46% | inhibition [3] 7% | outcome [5] | outcome [6] | outcome [7] | outcome [8]

C[C@@H]1CN(c2cccc3c2nc(-c2cncc(C#N)c2)n3CCNCc2ccccc2)C[C@H](C)O1
active: growth inhibition [4] 83%
inactive: growth inhibition [1] 9% | inhibition [2] -5% | inhibition [3] 5% | outcome [5] | outcome [6] | outcome [7] | outcome [8]

O=C(NCCCCCN1CCC(c2c[nH]c3ccccc23)CC1)Nc1cccc(I)c1
active: inhibition [2] 70% | growth inhibition [4] 99%
inactive: growth inhibition [1] 11% | inhibition [3] -8% | outcome [5] | outcome [6] | outcome [7] | outcome [8]

CCOC(=O)CNC(=O)c1cc(=O)c2ccccc2o1
active: growth inhibition [4] 99%
inactive: growth inhibition [1] -4% | inhibition [2] 22% | inhibition [3] -4% | outcome [5] | outcome [6] | outcome [7] | outcome [8]

O=C(Nc1ccc(OC2CCN(Cc3ccsc3)C2)c(Cl)c1)c1cccs1 (stereo not drawn)
active: growth inhibition [1] 87% | growth inhibition [4] 91%
inactive: inhibition [2] -1% | inhibition [3] -5% | outcome [5] | outcome [6] | outcome [7] | outcome [8]

COc1ccc(Nc2ncc3c(-c4ccc(NC(=O)c5cccc(C(F)(F)F)c5)cc4)c[nH]c3n2)cc1OC
active: growth inhibition [4] 89%
inactive: growth inhibition [1] 30% | inhibition [2] 26% | inhibition [3] 4% | outcome [5] | outcome [6] | outcome [7] | outcome [8]

CN1CCN(CCCN(Cc2csc(-c3ccc(CNCc4ccccc4)cc3)n2)S(=O)(=O)c2ccc(F)cc2)CC1
inactive: inhibition [2] 21% | inhibition [3] 3% | outcome [5] | outcome [6] | outcome [7] | outcome [8]
active: growth inhibition [1] 80% | growth inhibition [4] 101%

CC1(C)N=C(N)N=C(N)N1OCCCOc1cc(Cl)ccc1Cl
active: growth inhibition [1] 96% | inhibition [2] 64% | growth inhibition [4] 96%
inactive: inhibition [3] -1% | outcome [5] | outcome [6] | outcome [7] | outcome [8]

C=CC[C@@H](C(=O)OCC)[C@@H]1[C@@H](N(CC=C)C(=O)OC(C)(C)C)CCN1C(=O)OCc1ccccc1
inactive: inhibition [2] 2% | inhibition [3] 4% | outcome [5] | outcome [6] | outcome [7] | outcome [8]
active: growth inhibition [1] 68% | growth inhibition [4] 92%

Cc1cc(NC(=O)c2cc(S(=O)(=O)N3CCCCC3)ccc2C)no1
inactive: growth inhibition [1] 29% | inhibition [2] -7% | inhibition [3] -7% | outcome [5] | outcome [6] | outcome [7] | outcome [8]
active: growth inhibition [4] 95%
